Measurements reported in PubChem BioAssay (Tox21).
Inconclusive results are not listed. A number with no mark means an inactive call. Active and inactive are the calls of the source. Calls come from the whole dose curve; as a rule, active = well fitted cell-killing curve with a large enough effect in the repeat runs; inconclusive = weak or mixed curves; inactive = flat fitted curve, though single readings scatter.
% is set by controls: 0 for no effect and ±100 for the full control effect.

Experiment: qHTS assay to identify small molecule antagonists of the estrogen receptor beta (ER-beta) signaling pathway - cell viability counter screen (AID 1259382); note: nearly all actives have a fitted effect of over 55% in size
Settings: ER-beta-UAS-bla HEK293T viability, CellTiter-Glo luminescence, 16 h; series mostly up to 92.4 µM
From the text: U.S. Tox21 Program National Center for Advancing Translational Sciences [NCATS] NIH Chemical Genomics Center [NCGC] U.S. Environmental Protection Agency [EPA] National Institutes of Environmental Health Sciences [NIEHS] National Toxicology Program [NTP] U.S. Food and Drug Administration [FDA] Tox21 Assay Overview: Estrogen receptor (ER), a nuclear hormone receptor, plays an important role in development, metabolic homeostasis and reproduction. Two subtypes of ER, ER-alpha and ER-beta, have similar expression patterns with some uniqueness in both types. Endocrine disrupting chemicals (EDCs) and their interactions with steroid hormone receptors like ER causes disruption of normal endocrine function. To identify the compounds that inhibit ER signaling, an ER-beta-UAS-bla GripTite cell line (Life Technologies, Madison, WI, USA) containing a beta-lactamase reporter gene under the control of an UAS response element was used to screen Tox21 10K compound library. The cytotoxicity of the Tox21 compound library against the ER-beta-bla cell line was tested in parallel by measuring the cell viability using CellTiter-Glo assay in the same wells.
Tox21 Assay Protocol Summary: ER-beta-UAS-bla HEK293T cells were dispensed at 2,000 cells/4 uL of assay medium containing 2% charcoal stripped FBS per well into black wall/clear-bottom 1536-well plates using a Multidrop Combi (ThermoFisher Scientific, Waltham, MA) dispenser. After the assay plates were incubated at a 37C and 5% CO2 for 6 hr, 23 nL of compounds dissolved in DMSO, positive controls or DMSO only was transferred to the assay plate by a Pintool station (Kalypsys, San Diego, CA), followed by addition of 1 uL (1nM as final concentration) of 17-beta-estradiol (E2) in assay medium using a Flying Reagent Dispenser (FRD, Aurora Discovery, San Diego, CA). The plates were incubated at 37C and 5% CO2 for 16 hr. Then 1 uL of LiveBLAzer B/G FRET substrate was added using a Flying Reagent Dispenser, the plates were incubated at room temperature for 2 hours, and fluorescence intensity was measured by an Envision plate reader (PerkinElmer, Shelton, CT). For cell viability readout that measures cytotoxicity, 4 uL/well of CellTiter-Glo reagent was added into the assay plates using a FRD. After 30 min incubation at room temperature, the luminescence intensity in the plates was measured using a ViewLux (PerkinElmer) plate reader.
In the case of `COCCOC(=O)C1=C(C)NC(C)=C(C(=O)OC(C)C)C1c1cccc([N+](=O)[O-])c1` (stereo not given), the outcome is reported as “inactive”.
For `NCCN1CCOCC1`, the outcome was “inactive”.
In the case of `C#CC(C)N(C)C(=O)Nc1ccc(Cl)cc1` (stereo not given), the outcome is reported as “inactive”.
For `COC(=O)[C@@H]1[C@H]2C[C@H]3c4[nH]c5ccccc5c4CCN3C[C@@H]2CC[C@@H]1O`, the outcome was “inactive”.
For `CC(=O)Nc1ccc(S(=O)(=O)Nc2ccc([N+](=O)[O-])cc2)cc1`, the outcome was “inactive”.
With `CC(=C(CCOC(=O)C(C)C)SSC(CCOC(=O)C(C)C)=C(C)N(C=O)Cc1cnc(C)nc1N)N(C=O)Cc1cnc(C)nc1N` the outcome was “inactive”.
In the case of `O=C(OCC(COC(=O)c1cccnc1)(COC(=O)c1cccnc1)COC(=O)c1cccnc1)c1cccnc1`, the outcome is reported as “inactive”.
For `COc1ccc(S(=O)(=O)N2c3ccc(Cl)cc3[C@@](O)(c3ccccc3Cl)[C@H]2C(=O)N2CCC[C@@H]2C(N)=O)cc1OC`, the outcome was “inactive”.
With `BrCCCCCBr` the outcome was “inactive”.
For `CC1=C(C(=O)O)N2C(=O)[C@@H](NC(=O)[C@H](N)c3ccc(O)cc3)[C@H]2SC1`, the outcome was “inactive”.
For `CCO[Si](CCCS)(OCC)OCC`, the outcome was “inactive”.
Molecule `Oc1cn2c(n1)Nc1ccc(Cl)c(Cl)c1C2` has an activity change, negative = cytotoxicity of 4.54% [at 19 µM].
With `COCCOCCOCCOCCO` the outcome was “inactive”.
In the case of `CCCCOC(=O)c1ccccc1`, the outcome is reported as “inactive”.
For `O=C1CC(c2ccc(Cl)cc2)CC(=O)N1`, the outcome was “inactive”.
For `CC(C)CCCC(C)(C)O`, the outcome was “inactive”.
With `O=C(CCNNC(=O)c1ccncc1)NCc1ccccc1` the outcome was “inactive”.
With `O=C1O[C@@H]2[C@@H](O)[C@H](O)O[C@@H]2[C@H]1O` the outcome was “inactive”.
For `C=C1CC/C=C(\C)CC[C@@H]2[C@@H]1CC2(C)C`, the outcome was “inactive”.
With `COc1cc2c(cc1OC)C(=O)CC2` the outcome was “inactive”.
With `CCCCCCCCC(=O)Cl` the outcome was “inactive”.
In the case of `CO[C@@H]1[C@@H](OC(N)=O)[C@@H](O)[C@H](Oc2ccc3c(O)c(NC(=O)c4ccc(O)c(CC=C(C)C)c4)c(=O)oc3c2C)OC1(C)C`, the outcome is reported as “inactive”.
With `Oc1ccccc1-c1nnco1` the outcome was “inactive”.
For `C[C@H](N)[C@H](O)c1cccc(O)c1`, the outcome was “inactive”.
For `NS(=O)(=O)c1ccc(NC(=O)CCC(=O)O)cc1`, the outcome was “inactive”.
Molecule `CCCCCCCC/C=C\CCCCCCCC(=O)OCCCC` has an activity change, negative = cytotoxicity of -4.71% [at 19 µM].
For `CCCCCCOC(=O)CC`, the outcome was “inactive”.
With `CC(C(=O)O)c1ccc2c(c1)CC(=O)c1ccccc1S2` (stereo not given) the outcome was “inactive”.
For `CC1=CCC(C(C)C)=CC1`, the outcome was “inactive”.
With `C=C(C)C(=O)OCC(C)(C)COC(=O)C(=C)C` the outcome was “inactive”.
`O=S(O)(O)=S` gave an activity change, negative = cytotoxicity of 4.48% [at 8.39 µM].
For `Cc1cccc(C)c1NC(=O)c1ccccc1C(=O)O`, the outcome was “inactive”.
In the case of `Brc1ccc(-c2ccccc2)cc1`, the outcome is reported as “inactive”.
With `CC(C)C[C@H](NC(=O)CNC(=O)[C@H](Cc1ccc(O)cc1)NC(=O)[C@H](CO)NC(=O)[C@H](Cc1c[nH]c2ccccc12)NC(=O)[C@H](Cc1cnc[nH]1)NC(=O)[C@@H]1CCC(=O)N1)C(=O)N[C@@H](CCCN=C(N)N)C(=O)N1CCC[C@H]1C(=O)NCC(N)=O` (stereo in doubt) the outcome was “inactive”.
For `NC(CO)C(=O)NNCc1ccc(O)c(O)c1O` (stereo not given), the outcome was “inactive”.
Molecule `C[Si](C)=O` has an activity change, negative = cytotoxicity of 0.879% [at 8.39 µM].
For `O=C(/N=N/C(=O)OCc1ccccc1)OCc1ccccc1`, the outcome was “inactive”.
In the case of `CC(C)CC(=O)O`, the outcome is reported as “inactive”.
With `O=C1c2ccccc2C(=O)N1CCl` the outcome was “inactive”.
In the case of `CN(C)c1ccc(C=O)cc1`, the outcome is reported as “inactive”.
